The record followed here is PubChem BioAssay (Tox21).

A short description of assay [1]: qHTS assay to identify small molecule antagonists of the constitutive androstane receptor (CAR) signaling pathway - cell viability counter screen (AID 1224837). Further: nearly all actives have a fitted effect of over 45% in size. The procedure, abridged: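 Using CellTiter-Fluor, viability is scored in HepG2 cells stably carrying hCAR and a 2.2kb CYP2B6 reporter after 23 hr compound exposure across 15 concentrations, with CITCO present at 50 nM.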
On the technique in general: qHTS replaces the single test concentration by a dilution series.

Assay [2] concerns the target Nuclear receptor subfamily 1 group I member 3 (Homo sapiens) (UniProt Q14994). Nature of the assay: qHTS assay to identify small molecule antagonists of the constitutive androstane receptor (CAR) signaling pathway (AID 1224838).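 Further: HepG2 cells stably expressing hCAR with CYP2B6 luciferase reporter stimulated by CITCO; nearly all actives have a fitted effect of over 40% in size.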 The procedure, abridged:
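Reporter luminescence was quantified after 24 h exposure of hCAR/CYP2B6-2.2kb double-stable HepG2 cells to compounds at 15 concentrations in the presence of 50 nM CITCO final.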

Assay [3] has the same target. Nature of the assay: qHTS assay to identify small molecule agonists of the constitutive androstane receptor (CAR) signaling pathway (AID 1224839). Further: nearly all actives have a fitted effect of over 15% in size. Further: potency means the concentration at half of the fitted maximal effect. The procedure, abridged:
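Cells were plated and incubated 4 hrs, then dosed with compounds at 15 concentrations. PK11195 was added to 0.75 uM final. After 24 hrs at 37 C, luciferase luminescence was measured.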

Assay [4] can be described thus: qHTS assay to identify small molecule antagonists of the estrogen related receptor signaling pathway with the pleiotropic PPARgamma coactivator (PGC) from Tox21 10K library - cell viability counter screen (AID 1224840; active means well fitted cell-killing curve with a large enough effect in the repeat runs, not every such curve was filed as active; further: nearly all actives have a fitted effect of over 40% in size). The procedure, abridged:
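Here the PGC/ERR cells serve as a cytotoxicity control: they are exposed to compounds for 17.5 hours at 37 C, and live-cell signal is quantified using CellTiter-Fluor fluorescence.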

Assay [5] is described as follows: qHTS assay to identify small molecule antagonists of the estrogen related receptor signaling pathway with the pleiotropic PPARgamma coactivator (PGC) from Tox21 10K library (AID 1224841; call rule not given here; further: actives are mostly falling curves and most rising ones were filed inactive; nearly all actives have a fitted effect of over 50% in size; further: potency means the concentration at half of the fitted maximal effect). The procedure, abridged:
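Each well held 2,000 PGC/ERR cells, pre-incubated six hours (37 C, 5% CO2). Test substances in DMSO were added by pin tool and left for 18 h at 37 C before luciferase detection by One-Glo.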

Assay [6] can be described thus: qHTS assay to identify small molecule agonists of the estrogen related receptor signaling pathway with the pleiotropic PPARgamma coactivator (PGC) from Tox21 10K library (AID 1224842). Further: nearly all actives have a fitted effect of over 15% in size. The procedure, abridged: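 PGC/ERR reporter cell line, 2,000 cells per well, incubated 6 h at 37 C before 23 nL compound in DMSO was added. After 18 h at 37 C, One-Glo luminescence read following 30 min at room temperature.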

For assay [7], the target named is Thyrotropin receptor (Homo sapiens) (UniProt P16473). Nature of the assay: qHTS assay to identify small molecule agonists of the thyroid stimulating hormone receptor (TSHR) signaling pathway (AID 1224843; calls by dose curve; further: nearly all actives have a fitted effect of over 45% in size). The procedure, abridged: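 TSHR-HEK293 cells in agonist mode, 30 min room-temperature step, then cAMP measured by competitive HTRF (cAMP-d2 with anti-cAMP cryptate) after 1 h at room temperature. Tested at 15 concentrations in triplicate.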

A short description of assay [8]: qHTS assay to identify small molecule agonists of the hypoxia (HIF-1) signaling pathway - cell viability counter screen (AID 1224844; calls by dose curve; further: nearly all actives have a fitted effect of over 50% in size). The procedure, abridged: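 Multiplexed with the HRE beta-lactamase assay, this viability read used CellTiter-Glo luminescence (30 min, RT) on HRE-bla ME-180 cells treated 17 hrs with compounds in 0.5% dialyzed FBS medium.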
Assay [9] can be described thus: qHTS assay to identify small molecule agonists of the hypoxia (HIF-1) signaling pathway (AID 1224846; active means well fitted activation curve with a large enough effect in the signal ratio in the repeat runs, not every such curve was filed as active; the % refers to the signal ratio). The procedure, abridged:
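Hypoxia-pathway activation was scored as increased beta-lactamase from an HRE-controlled reporter in ME-180 cells; plated at 2,000 cells per well with 0.5% dialyzed FBS, they were exposed 17 hrs to compounds and then given CCF4-AM.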

A short description of assay [10]: qHTS assay to identify small molecule antagonists of the estrogen related receptor (ERR) signaling pathway from Tox21 library (AID 1224848). Further: nearly all actives have a fitted effect of over 50% in size. The procedure, abridged: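 ERR reporter cell line (from NTP) seeded 2,000 cells/well, rested 6 h at 37 C/5% CO2, then pin-dosed with compounds in DMSO. After 18 h at 37 C, ONE-Glo added; luminescence read after 30 min at room temperature.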

Assay [11] in a line: qHTS RealTime-Glo MT Cell Viability Assay in HepG2 cells - 24 hour (AID 1224867). Further: nearly all actives have a fitted effect of over 50% in size. In short, it runs like this:
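HepG2 cells (600/well) were dispensed with RealTime-Glo reagents, incubated 5 h at 37 °C, then treated with compounds in DMSO for up to 40 h. Nonlytic NanoLuc luminescence reflecting viable cells was read at each stated time point.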

Assay [12] can be described thus: qHTS RealTime-Glo MT Cell Viability Assay in HEK293 cells - 32 hour (AID 1224868). The procedure, abridged: (§1)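 HEK293 cells seeded with NanoLuc/prosubstrate reagent, rested 5 h at 37 C, then dosed and kept at 37 C up to 40 h. Nonlytic real-time luminescence from viable cells read at 0, 8, 16, 24, 32 and 40 h.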
A short description of assay [13]: A CellTox Green Cytotoxicity Assay to monitor cytotoxicity in HEK293 cells - 0 hour (AID 1224869). Further: nearly all actives have a fitted effect of over 50% in size. The procedure, abridged:
(§2)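 Seeding of HEK293 cells together with cytotoxicity dye preceded a 5 h incubation at 37 C/5% CO2. Test compounds in DMSO were then added and fluorescence monitored across 40 h.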

The nature of assay [14]: A CellTox Green Cytotoxicity Assay to monitor cytotoxicity in HEK293 cells - 40 hour (AID 1224871). Further: nearly all actives have a fitted effect of over 45% in size. The procedure, abridged:
as §2

Assay [15] is described as follows: qHTS RealTime-Glo MT Cell Viability Assay in HEK293 cells - 16 hour (AID 1224872). The procedure, abridged:
as §1

Assay [16] in a line: qHTS RealTime-Glo MT Cell Viability Assay in HepG2 cells - 8 hour (AID 1224873). Further: nearly all actives have a fitted effect of over 55% in size. In short, it runs like this:
(§3)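 HepG2 cells (600/well) mixed with RealTime-Glo MT reagent, settled 5 h at 37 C/5% CO2 before compound addition. Nonlytic NanoLuc luminescence from viable-cell prosubstrate reduction read repeatedly during 40 h treatment at 37 C.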

Assay [17] is described as follows: qHTS assay to identify small molecule agonists of H2AX (AID 1224845; active means well fitted activation curve with a large enough effect in the signal ratio in the repeat runs, not every such curve was filed as active; the % refers to the signal ratio). In short, it runs like this:
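Wild-type CHO-K1 cells, plated overnight, exposed 3hr at 37C to 15 concentrations (0.76% DMSO final). Lysed, then HTRF anti-pH2AX (S139) cryptate and anti-H2AX-d2 antibodies, 24 hr room temperature; 665/620 nm emission read.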

Assay [18] can be described thus: qHTS RealTime-Glo MT Cell Viability Assay in HepG2 cells - 40 hour (AID 1224870). Further: nearly all actives have a fitted effect of over 50% in size. In short, it runs like this:
as §3

The nature of assay [19]: qHTS assay to identify small molecule agonists of H2AX - cell viability counter screen (AID 1224847; calls by dose curve; further: top concentration of the series differs between compounds; nearly all actives have a fitted effect of over 30% in size). The procedure, abridged:
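Cytotoxicity counter screen in wild-type CHO-K1 cells: a 3 hr compound treatment at 37C across 15 concentrations, followed by CellTiter-Glo luminescence to gauge viable cells.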

The nature of assay [20]: qHTS assay to identify small molecule agonists of the estrogen related receptor (ERR) signaling pathway from Tox21 library (AID 1224849; calls by dose curve; further: nearly all actives have a fitted effect of over 15% in size). The note with it: ERR reporter cell line, ONE-Glo luciferase, 18 h; at 92.4 µM (top of the series). The procedure, abridged:
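Six hours post-seeding at 37 C/5% CO2, ERR cells receive DMSO-solubilised compounds; after 18 h at 37 C, ONE-Glo reagent is applied and luminescence recorded.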

Where “and” joins values, the source holds several entries; their conditions need not be identical. Equal entries are not always repeated. Records with an inconclusive call do not appear. The source holds several records for some structures; these can differ, active in one and inactive in another. Calls of active or inactive are those of the source. Unless noted, the call rests on the fitted dose curve; in most records, active means well fitted curve in the direction sought with a large enough effect in the repeat runs; inconclusive means weak or mixed curves; inactive means no such curve, though single readings can be large; an effect the other way counts as inactive or inconclusive.
On the % scale 0 is the no-effect control and ±100 the full control effect.

Sequence of Nuclear receptor subfamily 1 group I member 3 (Homo sapiens) (Q14994 whole entry, looked up): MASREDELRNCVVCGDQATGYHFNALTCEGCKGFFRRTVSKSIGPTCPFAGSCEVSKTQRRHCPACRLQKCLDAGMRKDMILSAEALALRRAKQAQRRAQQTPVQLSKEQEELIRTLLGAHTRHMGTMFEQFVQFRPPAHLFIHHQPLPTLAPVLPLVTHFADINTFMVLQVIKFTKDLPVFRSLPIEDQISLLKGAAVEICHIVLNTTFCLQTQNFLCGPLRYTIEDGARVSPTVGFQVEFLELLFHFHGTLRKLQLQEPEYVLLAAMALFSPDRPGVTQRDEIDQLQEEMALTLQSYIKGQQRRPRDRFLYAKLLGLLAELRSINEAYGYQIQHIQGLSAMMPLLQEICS
Sequence of Thyrotropin receptor (Homo sapiens) (P16473 whole entry, looked up): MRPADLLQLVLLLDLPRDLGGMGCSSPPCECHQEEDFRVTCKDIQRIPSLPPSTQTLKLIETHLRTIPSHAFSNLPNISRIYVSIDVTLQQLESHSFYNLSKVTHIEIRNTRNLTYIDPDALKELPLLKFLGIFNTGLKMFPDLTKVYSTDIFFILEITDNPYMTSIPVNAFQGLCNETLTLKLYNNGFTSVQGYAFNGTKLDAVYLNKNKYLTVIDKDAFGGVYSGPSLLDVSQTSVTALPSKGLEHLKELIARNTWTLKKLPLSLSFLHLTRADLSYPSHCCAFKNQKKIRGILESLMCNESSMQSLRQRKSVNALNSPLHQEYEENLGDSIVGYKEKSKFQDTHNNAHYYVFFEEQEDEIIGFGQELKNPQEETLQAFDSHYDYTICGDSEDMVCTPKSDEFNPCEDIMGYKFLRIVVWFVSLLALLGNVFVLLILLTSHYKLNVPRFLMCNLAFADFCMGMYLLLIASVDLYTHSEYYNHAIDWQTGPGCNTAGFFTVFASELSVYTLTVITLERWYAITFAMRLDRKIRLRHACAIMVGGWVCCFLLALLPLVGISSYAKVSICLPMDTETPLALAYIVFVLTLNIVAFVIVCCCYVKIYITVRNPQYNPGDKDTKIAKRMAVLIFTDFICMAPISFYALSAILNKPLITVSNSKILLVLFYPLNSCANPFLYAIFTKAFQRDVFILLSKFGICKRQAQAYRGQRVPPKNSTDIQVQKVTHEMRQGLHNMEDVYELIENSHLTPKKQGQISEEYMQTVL

Consider `BrCCBr`, for which the Potency entry in assay [1], in [2], in assay [3], in assay [4], in assay [5] and in [7] was “inactive” each time. The Potency entry in [8], in [10], in [12], in [13] and in assay [14] was “inactive” throughout. Besides, the outcome in [6], in [9], in assay [11], in assay [15] and in [16] was inactive.
`CC(C)NC(=O)N1CC(=O)N(c2cc(Cl)cc(Cl)c2)C1=O`: the Potency entry in assay [1], in assay [2], in [3], in assay [4], in assay [7] and in assay [8] was “inactive” throughout. The Potency result in [17], in [10], in assay [13] and in [14] was “inactive” in each case. In assay [5], the Potency was 30.6 µM (active) and inactive. Further, the call in [6], in assay [9], in assay [11], in assay [18] and in assay [15] was inactive.
On to `CC(=O)C=C(C)C`, for which the Potency result in assay [1], in [2], in assay [3], in assay [4], in [5] and in assay [7] was “inactive” each time. Moreover, the Potency result in assay [8], in assay [17], in [19], in assay [10], in assay [12] and in assay [13] was “inactive” in each case. In assay [14], the Potency result was “inactive”. Moreover, the compound was called inactive in assay [6], in [9], in [11], in assay [18] and in [15].
With `Cc1ccc(N)cc1Cl`, the Potency entry in assay [1], in assay [2], in assay [3], in assay [4], in [7] and in assay [8] was “inactive” throughout. The Potency result in [17], in [19], in [12], in [13] and in [14] was “inactive” each time. Also, the result in [9], in assay [11], in assay [18] and in [15] was inactive.
Regarding `O=c1n(Cl)c(=O)n(Cl)c(=O)n1Cl`, the Potency result in assay [1], in [2], in [3], in [4], in [7] and in assay [8] was “inactive” throughout. Moreover, the Potency entry in [17], in [19], in assay [12], in assay [13] and in assay [14] was “inactive” in each case. Also, the outcome in [9], in assay [11], in assay [18], in [15] and in assay [16] was inactive.
For the compound `COC(=O)NS(=O)(=O)c1ccc(N)cc1`, the Potency result in assay [1], in [2], in assay [3], in assay [4], in [5] and in assay [7] was “inactive” each time. Also, the Potency entry in [8], in assay [17], in [10], in [12], in assay [13] and in [14] was “inactive” each time. The compound was called inactive in assay [6], in assay [9], in assay [11], in assay [18], in assay [15] and in assay [16].
On to `O=[N+]([O-])c1ccc(Oc2ccc(Cl)cc2Cl)cc1`, for which the Potency entry in assay [1], in assay [2], in assay [4], in [5], in assay [7] and in [8] was “inactive” in each case. Also, the Potency result in assay [17], in assay [10], in assay [13] and in assay [14] was “inactive” each time. Also, in assay [3], the Potency is 54.8 µM (active) and inactive. The call in assay [6], in [9], in assay [11] and in [16] was inactive.
Regarding `CN(N=O)c1ccccc1`, the Potency result in assay [1], in assay [2], in [3], in assay [4], in [5] and in assay [7] was “inactive” each time. For the same compound, the Potency entry in [8], in assay [17], in assay [10], in assay [12], in [13] and in assay [14] was “inactive” throughout. Besides, the result in assay [6], in assay [9], in [11], in assay [18], in [15] and in assay [16] was inactive. In addition, the activity change, positive = activation in [20] was 0% (inactive) and 7.25% (inactive).
